Test [1] in a line: ACEA_ER_80hr: ACEA Biosciences xCELLigence Real-Time Cell Analysis on Estrogen Receptor Agonism for Proliferation (AID 2282667; active = hit-call score of the fitted dose curve at least 0.9, where 1 is the maximum). To be noted: T47D proliferation, impedance (xCELLigence), 80 h. In short, it runs like this:
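Real-time electrical impedance tracked growth of the human breast line T47D, with the 80 h post-dosing value used. Dosing spanned eight 1:4 steps down from a 100 uM final top concentration, run in duplicate.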

Test [2] can be described thus: ATG_CRE_CIS: Attagene CIS-FACTORIAL HepG2 Assay for human cAMP Responsive Element (CRE) binding protein 3 (AID 2282926). Conditions: HepG2 CRE cis-reporter, Attagene multiplexed mRNA; actives raise or lower the signal. In short, it runs like this:
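Assay format: transient reporter transfection of HepG2, 24 h treatment, total RNA isolation with DNase I step. Reporter abundance read by fluorescence after PCR and capillary separation; DMSO-normalised gain or loss fitting.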

For test [3], the target named is CCAAT/enhancer-binding protein beta (Homo sapiens) (UniProt P17676). Nature of the test: ATG_C_EBP_CIS: Attagene CIS-FACTORIAL HepG2 Assay for human CCAAT/Enhancer Binding Protein (C/EBP) beta (AID 2282927). To be noted: HepG2 Attagene cis-factorial transcription factor reporter; actives raise or lower the signal. In short, it runs like this: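 HepG2, transient MRTU transfection, 24 h treatment. RT-PCR plus CE fluorescence; DMSO negative control, bidirectional fit.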
Chain of CCAAT/enhancer-binding protein beta (Homo sapiens) (P17676 whole entry, looked up): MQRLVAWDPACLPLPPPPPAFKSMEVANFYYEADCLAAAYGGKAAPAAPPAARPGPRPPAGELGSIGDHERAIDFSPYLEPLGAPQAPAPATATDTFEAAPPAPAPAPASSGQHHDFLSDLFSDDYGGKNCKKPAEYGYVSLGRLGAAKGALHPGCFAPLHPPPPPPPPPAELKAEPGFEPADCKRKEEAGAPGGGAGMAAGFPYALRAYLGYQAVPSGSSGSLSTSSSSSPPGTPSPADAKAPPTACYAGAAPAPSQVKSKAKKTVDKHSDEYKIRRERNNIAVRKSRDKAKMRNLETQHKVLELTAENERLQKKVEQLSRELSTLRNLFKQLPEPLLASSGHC

Test [4] is described as follows: ATG_CMV_CIS: Attagene CIS-FACTORIAL HepG2 Assay for human CMV (Internal Marker) (AID 2282928).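 Also: endpoint acts as a background internal control marker rather than a target.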 Conditions: HepG2 CMV promoter reporter, transcription factor profiling; actives raise or lower the signal. In outline:
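Reporter transcripts from transfected HepG2 cells are isolated after 24 h of chemical dosing, reverse-transcribed and amplified. Fragments labeled with 6-FAM are cut with HpaI and quantified by capillary electrophoresis; DMSO defines baseline.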

Test [5] in a line: ATG_DR4_LXR_CIS: Attagene CIS-FACTORIAL HepG2 Assay for human Liver X Receptor (LXR), DR4 submotif (AID 2282929). Conditions: HepG2 Attagene DR4 cis-reporter, mRNA transcription; actives raise or lower the signal. In short, it runs like this:
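Fluorescence intensity of labelled reporter cDNA fragments, separated by capillary electrophoresis, gives the signal. HepG2 cells bearing cis-regulated reporter constructs were treated 24 h; activity fitted bidirectionally relative to DMSO negative control.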

Test [6] addresses Aryl hydrocarbon receptor (Homo sapiens) (UniProt P35869). Nature of the test: ATG_Ahr_CIS: Attagene CIS-FACTORIAL HepG2 Assay for human Aryl Hydrocarbon Receptor (Ahr) (AID 2282930). To be noted: HepG2 AhR cis-factorial reporter transcription; actives raise or lower the signal. In short, it runs like this: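 Endogenous factor activity is tracked through cis-promoter reporter units transfected into HepG2 cells. Transcript levels at 24 h are read by fluorescent RT-PCR and capillary electrophoresis, with activity in either direction scored relative to DMSO.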

Test [7] is described as follows: ATG_AP_1_CIS: Attagene CIS-FACTORIAL HepG2 Assay for human Activator Protein 1 (AP-1) (AID 2282931). Conditions: HepG2 Attagene cis-factorial AP-1 reporter mRNA; actives raise or lower the signal. In outline: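 Multiplexed HepG2 reporter assay, 24 h dosing. mRNA induction detected by RT-PCR plus capillary electrophoresis. Activity fitted in both directions against DMSO.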

A short description of test [8]: ATG_AP_2_CIS: Attagene CIS-FACTORIAL HepG2 Assay for human Activator Protein 2 (AP-2) (AID 2282932). To be noted: HepG2 AP-2 cis-reporter, Attagene transcription factor profiling; actives raise or lower the signal. In short, it runs like this: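 Read-out: fluorescent reporter mRNA via RT-PCR and capillary electrophoresis, 24 h post-dose in transiently transfected HepG2. Endogenous factors drive cis-promoter reporters; gain or loss of signal fitted bidirectionally against DMSO.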

The nature of test [9]: ATG_BRE_CIS: Attagene CIS-FACTORIAL HepG2 Assay for human Bone Morphogenetic Protein (BMP) Response Element (BRE) (AID 2282933). To be noted: HepG2 BMP response element reporter, Attagene transcription factor profiling; actives raise or lower the signal. In outline: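 Endogenous transcription factor activity at a BMP response element was monitored in transfected HepG2 cells 24 h after dosing. Fluorescent RT-PCR products were resolved by capillary electrophoresis, and activity was fitted in both directions versus DMSO.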

Test [10] addresses Retinoic acid receptor alpha (Homo sapiens) (UniProt P10276). Nature of the test: ATG_DR5_RAR_CIS: Attagene CIS-FACTORIAL HepG2 Assay for human Retinoic Acid Receptor Alpha (RARE), DR5 submotif (AID 2282934). Conditions: HepG2 Attagene cis-factorial RARE DR5 reporter, mRNA; actives raise or lower the signal. In short, it runs like this:
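After 24 h of chemical exposure, transiently transfected HepG2 cells were lysed for total RNA; the DR5-regulated reporter transcript was quantified via RT-PCR and capillary electrophoresis, with activity fitted bidirectionally against DMSO.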

Test [11] concerns the target Transcription factor E2F1 (Homo sapiens) (UniProt Q01094). In words: ATG_E2F_CIS: Attagene CIS-FACTORIAL HepG2 Assay for human E2F Transcription Factor 1 (AID 2282935). Conditions: HepG2 Attagene cis-reporter, E2F reporter RNA transcripts; actives raise or lower the signal. In short, it runs like this:
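Transient MRTU transfection of HepG2; 24 h compound exposure; RNA → oligo(dT) RT → PCR → FAM label → HpaI cut → CE fluorescence. Gain/loss of signal fit against DMSO.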

Test [12] in a line: ATG_E_Box_CIS: Attagene CIS-FACTORIAL HepG2 Assay for human Enhancer Box (E-box) (AID 2282936). To be noted: HepG2 E-box cis-reporter transcription, actives raise or lower the signal. In short, it runs like this:
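Transiently transfected HepG2, endogenous TF-driven reporters, 24 h dosing. Readout: RT-PCR plus capillary electrophoresis of fluorescent reporter fragments. Gain or loss of signal fitted bidirectionally against DMSO baseline.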

Test [13] in a line: ATG_M_61_CIS: Attagene CIS-FACTORIAL HepG2 Assay for M61 Transcription Factor (Internal Marker) (AID 2282937). Conditions: HepG2 Attagene CIS-FACTORIAL M61 internal marker reporter; actives raise or lower the signal. In short, it runs like this:
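Endogenous transcription factor activity in HepG2 is read through transiently transfected cis-element reporter units. After 24 h dosing, RNA undergoes reverse transcription, PCR and primer extension with 6-FAM before capillary electrophoresis; DMSO-referenced bidirectional fit.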

Test [14] in a line: ATG_EGR_CIS: Attagene CIS-FACTORIAL HepG2 Assay for human Early Growth Response 1 (EGR1) (AID 2282938). Conditions: HepG2 Attagene CIS-FACTORIAL EGR reporter mRNA; actives raise or lower the signal. In outline: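 Activity is taken as induction or loss of reporter mRNA versus DMSO, fitted bidirectionally. Transcripts from cis-regulated reporter units in transiently transfected HepG2 were measured after 24 h by RT-PCR with capillary electrophoresis.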

Test [15] in a line: ATG_M_19_CIS: Attagene CIS-FACTORIAL HepG2 Assay for M19 Transcription Factor (Internal Marker) (AID 2282939). Conditions: HepG2 Attagene CIS-FACTORIAL M19 internal marker reporter; actives raise or lower the signal. In short, it runs like this: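 Background-control endpoint from a multiplexed HepG2 reporter panel. Cells carrying cis-regulated reporter constructs are treated 24 h, then reporter transcripts are amplified, fluorescently labelled and sized by capillary electrophoresis. DMSO defines baseline.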

The nature of test [16]: ATG_ERE_CIS: Attagene CIS-FACTORIAL HepG2 Assay for Estrogen Response Element (ERE) (AID 2282940). Conditions: HepG2 ERE cis-reporter, Attagene RNA transcript; actives raise or lower the signal. In short, it runs like this:
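Cells used were human hepatoma HepG2, transfected with multiple reporter transcription units under cis-regulatory promoters. Reporter mRNA, read 24 h post-dosing via fluorescent RT-PCR products on capillary electrophoresis, was fitted bidirectionally relative to DMSO.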

The target in test [17] is Hepatocyte nuclear factor 3-beta (Homo sapiens) (UniProt Q9Y261). Nature of the test: ATG_FoxA2_CIS: Attagene CIS-FACTORIAL HepG2 Assay for human Forkhead box A2 (FOXA2) (AID 2282942). Conditions: HepG2 cis-reporter transcription factor activity, 24 h; actives raise or lower the signal. In outline:
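Reporter transcript induction is measured by fluorescence after capillary electrophoresis of RT-PCR products from HepG2 cells exposed 24 h. Cis-regulated reporter units report endogenous factor activity; curves fitted both directions against DMSO.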

The nature of test [18]: ATG_FoxO_CIS: Attagene CIS-FACTORIAL HepG2 Assay for human Forkhead box O (FoxO) (AID 2282943). Conditions: HepG2 Attagene cis-reporter, FoxO element, mRNA; actives raise or lower the signal. In outline:
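Transfected HepG2 reporter cells exposed to test chemical for 24 h; reporter RNA measured by reverse transcription, PCR and fluorescent capillary electrophoresis; curves fitted for increases and decreases against DMSO.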

Test [19] can be described thus: ATG_GATA_CIS: Attagene CIS-FACTORIAL HepG2 Assay for human GATA Binding Protein (AID 2282944). Conditions: HepG2 GATA cis-element reporter, Attagene multiplex mRNA; actives raise or lower the signal. In outline: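 Endogenous transcription factor activity was captured through cis-promoter-driven reporters in transfected HepG2 cells. After 24 h exposure, reporter transcripts were quantified by RT-PCR with fluorescent capillary electrophoresis, and responses fitted both directions against DMSO.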

Test [20] is described as follows: ATG_Ets_CIS: Attagene CIS-FACTORIAL HepG2 Assay for human Erythroblast Transformation Specific (ETS) (AID 2282941). To be noted: HepG2 ETS cis-reporter transcription, actives raise or lower the signal. In short, it runs like this: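 Bidirectional fit versus DMSO of reporter mRNA signal, detected by RT-PCR and capillary electrophoresis in HepG2 cells transiently transfected with cis-element reporters and dosed 24 h.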

Molecules are shown by their SMILES. Results filed as inconclusive are left out. Activity calls are given as the source filed them. The calls were made as follows, unless noted: active = hit-call score of the fitted dose curve at least 0.9, where 1 is the maximum; inactive = score below 0.9.

Chain of Retinoic acid receptor alpha (Homo sapiens) (P10276 whole entry, looked up): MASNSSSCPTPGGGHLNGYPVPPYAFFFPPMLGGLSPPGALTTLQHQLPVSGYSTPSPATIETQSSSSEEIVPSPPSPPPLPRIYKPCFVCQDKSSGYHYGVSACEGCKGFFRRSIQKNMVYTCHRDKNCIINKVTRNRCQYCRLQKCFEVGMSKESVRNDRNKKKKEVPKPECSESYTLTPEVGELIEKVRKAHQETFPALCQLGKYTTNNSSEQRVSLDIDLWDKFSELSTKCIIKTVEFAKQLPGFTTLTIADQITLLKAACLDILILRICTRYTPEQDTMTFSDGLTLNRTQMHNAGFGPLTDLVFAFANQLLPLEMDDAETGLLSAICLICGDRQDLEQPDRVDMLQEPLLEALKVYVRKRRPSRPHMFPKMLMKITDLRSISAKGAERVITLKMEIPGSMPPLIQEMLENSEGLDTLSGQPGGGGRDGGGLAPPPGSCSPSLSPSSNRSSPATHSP
Chain of Transcription factor E2F1 (Homo sapiens) (Q01094 whole entry, looked up): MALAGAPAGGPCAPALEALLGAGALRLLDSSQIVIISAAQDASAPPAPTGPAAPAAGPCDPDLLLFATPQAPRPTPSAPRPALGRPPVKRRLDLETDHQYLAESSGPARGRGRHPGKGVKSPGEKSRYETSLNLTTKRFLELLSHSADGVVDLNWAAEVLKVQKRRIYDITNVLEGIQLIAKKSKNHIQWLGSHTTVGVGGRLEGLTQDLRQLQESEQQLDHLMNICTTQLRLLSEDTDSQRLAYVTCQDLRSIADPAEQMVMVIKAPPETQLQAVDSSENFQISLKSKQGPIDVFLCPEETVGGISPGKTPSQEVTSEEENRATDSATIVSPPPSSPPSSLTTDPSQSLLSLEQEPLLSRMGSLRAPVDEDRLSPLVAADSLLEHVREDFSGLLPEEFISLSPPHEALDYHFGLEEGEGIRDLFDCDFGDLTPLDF
Chain of Hepatocyte nuclear factor 3-beta (Homo sapiens) (Q9Y261 whole entry, looked up): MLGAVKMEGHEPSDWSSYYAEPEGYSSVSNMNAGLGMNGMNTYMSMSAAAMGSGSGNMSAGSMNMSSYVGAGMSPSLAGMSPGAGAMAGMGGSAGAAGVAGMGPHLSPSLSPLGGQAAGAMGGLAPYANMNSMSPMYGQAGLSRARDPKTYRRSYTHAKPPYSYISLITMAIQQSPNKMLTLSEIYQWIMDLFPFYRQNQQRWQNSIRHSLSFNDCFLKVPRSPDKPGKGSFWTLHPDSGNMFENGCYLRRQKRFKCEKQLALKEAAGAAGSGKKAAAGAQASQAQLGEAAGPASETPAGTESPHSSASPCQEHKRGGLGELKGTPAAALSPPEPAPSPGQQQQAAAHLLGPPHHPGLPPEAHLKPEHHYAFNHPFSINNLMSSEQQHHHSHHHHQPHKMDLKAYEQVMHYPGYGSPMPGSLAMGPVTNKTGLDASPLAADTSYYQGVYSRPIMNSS
Chain of Aryl hydrocarbon receptor (Homo sapiens) (P35869 whole entry, looked up): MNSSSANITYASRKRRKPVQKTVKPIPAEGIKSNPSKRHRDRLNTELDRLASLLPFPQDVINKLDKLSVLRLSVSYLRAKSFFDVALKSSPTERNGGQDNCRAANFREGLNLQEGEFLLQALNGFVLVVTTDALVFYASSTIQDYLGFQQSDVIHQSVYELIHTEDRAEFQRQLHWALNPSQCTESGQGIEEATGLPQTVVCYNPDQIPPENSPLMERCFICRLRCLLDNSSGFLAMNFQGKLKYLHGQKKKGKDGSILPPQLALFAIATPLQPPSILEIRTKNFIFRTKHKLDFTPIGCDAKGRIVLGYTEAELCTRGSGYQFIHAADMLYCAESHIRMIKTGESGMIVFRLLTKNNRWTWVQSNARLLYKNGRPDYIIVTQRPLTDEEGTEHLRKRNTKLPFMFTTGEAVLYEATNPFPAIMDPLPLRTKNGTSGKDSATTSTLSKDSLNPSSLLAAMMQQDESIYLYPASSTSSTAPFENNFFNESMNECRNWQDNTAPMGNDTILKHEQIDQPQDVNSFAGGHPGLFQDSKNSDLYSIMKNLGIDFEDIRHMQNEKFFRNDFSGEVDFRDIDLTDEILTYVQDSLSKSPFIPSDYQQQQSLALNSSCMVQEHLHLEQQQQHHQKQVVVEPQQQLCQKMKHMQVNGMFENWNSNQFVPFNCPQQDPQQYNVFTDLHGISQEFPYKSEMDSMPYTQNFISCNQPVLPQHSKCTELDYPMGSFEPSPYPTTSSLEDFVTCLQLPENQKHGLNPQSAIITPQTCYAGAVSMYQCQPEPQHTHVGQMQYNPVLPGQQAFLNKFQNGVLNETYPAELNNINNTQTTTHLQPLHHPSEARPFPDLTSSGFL

As for `CCCCCCCO`, the molecule was called inactive in test [1], in [2], in [3], in [4], in test [5] and in test [6]. The molecule was called inactive in test [7], in [8], in test [9], in test [10], in test [11] and in test [12]. For the same molecule, the outcome in [13], in test [14], in test [15], in test [17], in test [18] and in test [19] was inactive. Further, in test [16], the AC50 was 30 µM (active).

In the case of `CCOC(=O)C1=NN(c2ccc(Cl)cc2Cl)C(C)(C(=O)OCC)C1` (stereo unspecified), the molecule was called inactive in test [1], in test [2], in [3], in test [4], in [5] and in test [6]. Also, the molecule was called inactive in [8], in [9], in test [10], in test [11], in [12] and in test [13]. The call in test [14], in test [15], in test [17], in test [18] and in test [19] was inactive. Also, the AC50 in [7] is 164 µM (active).

For the molecule `CCCCCCCC(=O)OCC(COC(=O)CCCCCCC)OC(=O)CCCCCCC`, the molecule was called inactive in test [1], in test [2], in test [3], in [4], in test [5] and in test [6]. Further, the outcome in test [7], in test [8], in [9], in test [10], in [11] and in test [12] was inactive. The outcome in test [13], in test [14], in test [15], in test [16], in test [20] and in [17] was inactive. Also, the molecule was classed as inactive in [18] and in test [19].

For `CC=CC(=O)OCC(C)C`, the result in test [1], in test [2], in test [3], in test [4], in test [5] and in test [6] was inactive. Also, the result in test [7], in test [8], in [9], in test [10], in test [11] and in test [12] was inactive. Moreover, the call in [13], in test [14], in test [15], in [20], in test [17] and in test [18] was inactive. Moreover, the outcome in [19] was inactive.

One may read the AC50 as the concentration at which the activity in the assay is half-maximal.

The values above are taken from PubChem BioAssay (EPA / NIEHS).
